Measurements taken from PubChem BioAssay (EPA / NIEHS).
Several values for one entry are separate records, joined by “and”; a condition that tells them apart may be missing. Identical values can stand only once. Some compounds were tested as several samples or in several runs, with calls that do not always agree. Activity calls are given as the source filed them. The calls were made as follows: active = hit-call score of the fitted dose curve at least 0.9, where 1 is the maximum; inactive = score below 0.9.

read-out: HGF (gene 3082); test: LTEA_HepaRG_HGF: Life Technologies and Expression Analysis (LTEA) Assay for Hepatocyte Growth Facto (HGF) using HepaRG (AID 2283505); conditions: mRNA level, 48 h; actives raise or lower the signal
Experimental: LTEA_HepaRG is a cell based, multiplexed-readout assay that uses HepaRG, a human liver cell line, with measurements taken at 48 hours after chemical dosing on a 96-well plate.LTEA_HepaRG_HGF is one of 102 assay component(s) measured in the LTEA HepaRG cell culture assay. It is a marker of Cell proliferation, survival, death.Data from the assay component LTEA_HepaRG_HGF was analyzed into 1 endpoint. This assay endpoint, LTEA_HepaRG_HGF, was analyzed with bidirectional fitting relative to DMSO as the negative control and baseline of activity. Using a type of inducible reporter, measures of mRNA induction for gain or loss-of-signal activity can be used to understand regulation of transcription factor activity. To generalize the intended target to other relatable targets, this assay endpoint is annotated to the growth factor intended target family, where the subfamily is hepatocyte growth factor.
A total of 1060 chemcials from the ToxCast library were tested in eight-point concentration-response experiments. Cell culture and cytotoxicity assays were conducted at Thermo Fisher Scientific's Custom Services facility (Madison, WI). A single lot of human HepaRG cells (Thermo Fisher Scientific, Frederick, MD) was used for the cell culture experiments. 96-well format collagen type I coated plates of human HepaRG cells were prepared using established methods. Briefly, cryopreserved HepaRG cells were thawed, plated at a density of approximately 100,000 cells/well in HepaRG Thaw, Plate, and General Purpose media (HPRG770, Thermo Fisher Scientific), and incubated for 48 hours. 0.5% DMSO was selected as vehicle control to balance the requisite need of DMSO in HepaRG cultures to maintain differentiation (for example, baseline metabolism, proportions of hepatocytes vs. cholangiocytes), while enabling further hepatic receptor pathway activation (for example, PXR and CAR) in response to chemical exposure. 48 hours after plating, the culture medium was replaced with HepaRG Serum-Free Incudtion Media. Cells were exposed to each test chemical in duplicate and maintained in CO2 incubators for another 48 hours. Chemical plates were thawed to room temperature and 200x concentrations of treatment groups were prepared. 8-point conentration-reponse curves were made with the highest exposure at 100 uM, followed by half-log dilutions, all in 0.5% DMSO. Each test plate contained variouse controls, induction positive controls (1mM phenobarbital), cytotoxicity positive controls ([…] aflatoxin B1), vehicle controls (0.5% DMSO), and total lysis controls (0.5% DMSO). Cell morphology images were taken using an Essen IncuCyte FLR automated microscope, with six 96-well plates imaged in about 24 minutes. Images were captured and exported and JPEG files. Spent culture media was transfered to black-well plates for the LDH assay, and remaining media was sorted at -80 C for later use. Cells were treated with RLT buffer and frozen until shipped for gene expression analysis. Total RNA was isolated from the cell suspension in 75 uL of Buffer RLT (Qiagen, Germantown, MD 20874) by Quintiles/Expression Analysis (Durham, NC) using a custom isolation procedure. Total RNA from each plate well was transferred to a preamplification plate. Fluidigm's 96.96 Dynamic ArrayTM (Fluidigm, Amsterdam, the Netherlands) technology was used for gene expression analyses by quantitative reverse transcription polymerase chain reaction (qRT-PCR, performed by Quintiles/Expression Analysis, Durham, NC)89. Standard TaqManTM Assays (Applied Biosystems/ThermoFisher Scientific, Foster City, CA) were used to assess the expression of 93 genes selected based on their selectivity and sensitivity to important hepatic receptors known to be modulated by environmental chemicals; importance in human hepatocyte functionality; and hepatotoxicity. […]

SMILES | outcome | AC50
CC(C)(C)[C@@H](O)[C@@H](Cc1ccc(Cl)cc1)n1cncn1 | inactive | –
O=C(c1ccccc1)C1CCCCC1 | inactive | –
C[C@]12CC[C@@H]3c4ccc(O)cc4C[C@@H](CCCCCCCCCS(=O)CCCC(F)(F)C(F)(F)F)[C@H]3[C@@H]1CC[C@@H]2O (stereo not given in full) | – | 0.0444 µM (active)
C#C[C@]1(O)CC[C@H]2[C@@H]3CCC4=CC(=O)CC[C@@H]4[C@H]3CC[C@@]21CC | inactive | –
C[C@]12C[C@H](O)[C@H]3[C@@H](CCC4=CC(=O)CC[C@@]43C)[C@@H]1CC[C@@H]2C(=O)CO | inactive | –
O=C(c1ccc(O)cc1O)c1ccc(O)cc1O | inactive | –
CCOC(=O)C(C)Oc1ccc(Oc2cnc3cc(Cl)ccc3n2)cc1 (stereo not given) | inactive | –
COC(=O)CSc1cc(N=c2sc(=O)n3n2CCCC3)c(F)cc1Cl | inactive | –
CCN(Cc1c(F)cccc1Cl)c1c([N+](=O)[O-])cc(C(F)(F)F)cc1[N+](=O)[O-] | inactive | –
CCCN(CCC)c1c([N+](=O)[O-])cc(C(F)(F)F)c(N)c1[N+](=O)[O-] | inactive | –
C#CCOC(=O)[C@@H](C)Oc1ccc(Oc2ncc(Cl)cc2F)cc1 | inactive | –
CC1(C)C(C=C(Cl)Cl)C1C(=O)OCc1cccc(Oc2ccccc2)c1 (stereo not given) | inactive | –
O=C(O)C1(C(=O)Nc2ccc(Cl)cc2Cl)CC1 | inactive | –
S=C(S)NCCNC(=S)S.[Mn+2].[S-]C([S-])=NCCN=C([S-])[S-].[Zn+2] | inactive | 3.68 µM (active) and 9.89 µM (active)
O=C(O)c1ccccc1 | inactive | –
CC(C)(c1ccc(O)cc1)c1ccc(O)cc1 | inactive | –
CCOC(=O)C(C)Oc1ccc(Oc2nc3ccc(Cl)cc3o2)cc1 (stereo not given) | inactive | –
Oc1ccc(C(c2ccc(O)cc2)C(Cl)(Cl)Cl)cc1 | – | 83.7 µM (active)
Cc1nn(C)c(Oc2ccccc2)c1C=NOCc1ccc(C(=O)OC(C)(C)C)cc1 | – | 86.6 µM (active)
CCCCOCCOCCOCc1cc2c(cc1CCC)OCO2 | inactive | –

SMILES | outcome | AC50
COC(=O)c1ccc(I)cc1S(=O)(=O)NC(=O)Nc1nc(C)nc(OC)n1 | inactive | –
C=CCOC(Cn1ccnc1)c1ccc(Cl)cc1Cl (stereo not given) | inactive | –
CCOC(=O)c1ccc(O)cc1 | inactive | –
CCC(C)OC(=O)N1CCCCC1CCO (stereo not given) | inactive | –
S=C([S-])NCCNC(=S)[S-].[Mn+2] | – | 7.5 µM (active)
CCCCOC(=O)C(C)Oc1ccc(Oc2ccc(C(F)(F)F)cn2)cc1 (stereo not given) | inactive | –
CC(C)CCCCCCc1ccc(O)cc1 | inactive | –
CCCCC(CC)CN1C(=O)C2C3C=CC(C3)C2C1=O (stereo not given) | inactive | –
CCN(CC)C(=O)c1cccc(C)c1 | inactive | –
CCNc1nc(N)nc(Cl)n1 | inactive | –
N[C@@H](Cc1cc(I)c(Oc2ccc(O)c(I)c2)c(I)c1)C(=O)O | inactive | –
c1ccc2[nH]c(-c3cscn3)nc2c1 | inactive | –
CCCCOC(=O)[C@@H](C)Oc1ccc(Oc2ccc(C(F)(F)F)cn2)cc1 | inactive | –
CN(C)C(=O)Nc1ccc(Cl)c(Cl)c1 | inactive | –
COCCO | inactive | –
COC(=O)c1ccccc1C(=O)O | inactive | –
COc1c(Cl)ccc(Cl)c1C(=O)O | inactive | –
O=C(Nc1ccc([N+](=O)[O-])cc1Cl)c1cc(Cl)ccc1O | – | 2.98 µM (active)
CC(=O)[C@H]1CC[C@H]2[C@@H]3CCC4=CC(=O)CC[C@]4(C)[C@H]3CC[C@]12C | – | 85.4 µM (active)
